BAP1 block: human BAP1 deubiquitinase inhibition. 72,000 tested, 0.48% active. AID 436. recombinant BAP1, Ub-AMC hydrolysis fluorescence kinetic; stronger effect = lower value. calls only at 20 µM;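 active means activity remaining at or below 50% of control, provided the compound also passes the data quality filters; inactive means the rest, including low values that fail the filters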;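 further: 100% = DMSO wells rate and 0% = substrate alone blank rate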
TNAP act DEA: activates human TNAP at intermediate phosphate acceptor concentration. P05186. AID 813. 64,000 tested, under 10 active. activation factor at 20 µM. purified TNAP, CDP-star luminescence, 100 mM DEA, 30 min; stronger effect = higher value; scale: 0 levamisole-inhibited, 1 vehicle-only enzyme;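 active means activation factor of at least 2 at 20 µM, relative to controls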
Ec RNAP inh: inhibitors of Escherichia coli RNA polymerase; inhibition, %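 (tested at 10 µM)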; 62,000 tested, 0.2% active; E. coli RNA polymerase, fluorescence transcription assay; P0A8V2; in the data active means inhibition above about 20%;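 further: 0% = enzyme without compound and 100% = no enzyme blank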
Cdc25B inh: inhibitors of human Cdc25B phosphatase; recombinant Cdc25B, OMFP fluorescence Ex485/Em525; inhibition, %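 (compounds tested at 10 µM final in the well)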; AID 368; 65,000 tested, 0.1% active; P30305; in the data active means inhibition above about 50%
Target sequence (P30305 whole entry, looked up): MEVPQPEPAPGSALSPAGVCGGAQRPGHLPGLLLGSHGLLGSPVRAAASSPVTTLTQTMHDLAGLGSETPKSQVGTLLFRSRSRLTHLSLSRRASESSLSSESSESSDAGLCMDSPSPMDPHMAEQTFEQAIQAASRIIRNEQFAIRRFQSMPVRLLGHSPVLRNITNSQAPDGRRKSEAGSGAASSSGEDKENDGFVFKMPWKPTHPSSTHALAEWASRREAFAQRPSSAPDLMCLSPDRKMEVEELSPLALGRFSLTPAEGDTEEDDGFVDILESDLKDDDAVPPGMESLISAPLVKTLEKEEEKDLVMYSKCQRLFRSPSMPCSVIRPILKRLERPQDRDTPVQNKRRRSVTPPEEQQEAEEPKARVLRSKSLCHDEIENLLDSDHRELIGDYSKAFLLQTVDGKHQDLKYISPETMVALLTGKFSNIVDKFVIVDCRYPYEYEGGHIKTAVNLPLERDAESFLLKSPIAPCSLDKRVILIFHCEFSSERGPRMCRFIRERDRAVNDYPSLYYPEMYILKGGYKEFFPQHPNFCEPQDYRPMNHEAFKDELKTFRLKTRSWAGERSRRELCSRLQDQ
MKP-1 inh: inhibitors of human MKP-1 phosphatase; 65,000 tested, 0.15% active; AID 374; recombinant MKP-1, OMFP hydrolysis fluorescence; P28562; inhibition, %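 (compounds tested at a single concentration somewhere between 10 and 100 µM)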;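 active means inhibition above about 50%, limit read from the data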;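 further: 0% = DMSO max control wells and 100% = wells with enzyme stopped by NaOH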
HePTP inh: human HePTP phosphatase inhibition; P35236; recombinant HePTP phosphatase activity, OD absorbance; inhibition, % at 20 µM; 110,000 tested, 0.64% active; in the data active means inhibition above about 50%;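 further: plate controls were vehicle for no effect and reference inhibitor for full effect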
* = called active by the depositor; i = inactive; nt = no result given; + = active, no number; ! = not active in a repeat. Hits are enriched below; roughly 1% of the tested compounds scored in any of these assays.

SMILES	BAP1 block	TNAP act DEA	Ec RNAP inh	Cdc25B inh	MKP-1 inh	HePTP inh
COc1ccc2c(c1)C1C=CCC1C(C(=O)O)N2 (stereo not drawn)	nt	nt	nt	nt	nt	102*
CCOC(=O)c1oc2ccc(C=NCc3ccccc3)c(Cl)c2c1C	nt	nt	nt	nt	nt	0
COc1cc(Br)c(/C=C2\C(=O)N(c3cccc(C(=O)O)c3)N=C2C)cc1OC	nt	nt	nt	nt	nt	77*
CCOc1ccc(NC(=O)c2cccc(OC)c2)c([N+](=O)[O-])c1	i	nt	nt	nt	nt	nt
COc1ccc(-c2cn3c(C)c(C(=O)Nc4cccc(C)n4)sc3n2)cc1	i	0.9	10	-13	51*	7
CCOC(=O)C1=C(C)NC(C)=C(C(=O)OC)C1c1cccc(Cl)c1Cl (stereo not drawn)	+!	0.9	7	-8	0	0
CCOc1cc(/C=C2/C(=O)NN(c3ccc(I)cc3)C2=O)ccc1O	nt	nt	nt	nt	nt	90*
Cc1cccc(NC(=O)c2ccccc2NC(=O)/C=C\c2ccco2)c1C	nt	nt	nt	nt	nt	6
COc1cc(/C=C2/SC(=S)NC2=O)cc(Cl)c1OCc1ccc(Cl)cc1Cl	nt	nt	nt	nt	nt	102*
COc1ccc(C2NC(=S)NC(C)=C2C(=O)Nc2cccc(Cl)c2)cc1 (stereo not drawn)	nt	nt	nt	nt	nt	3
O=C1NC(=S)S/C1=C/c1cc(I)c(O)c(I)c1	nt	nt	nt	nt	nt	101*
CCOc1ccc(C(=O)Nc2ccc(Oc3ccccc3)cc2)cc1	nt	nt	nt	nt	nt	3
O=C(N/N=C/c1cccs1)c1cc(-c2ccc(Cl)cc2)n[nH]1	nt	nt	nt	nt	nt	-5
CC1=NN(c2cccc(C(=O)O)c2)C(=O)/C1=C\c1ccc(-c2ccc(Cl)c(C(=O)O)c2)o1	nt	nt	nt	nt	nt	101*
COc1cc(/C=C2\SC(=S)NC2=O)cc(Br)c1OC(C)=O	nt	nt	nt	nt	nt	-10
Cn1cc(/C=C/c2nc3ccccc3c(=O)n2Cc2ccccc2)c2ccccc21	nt	nt	nt	nt	nt	104*
S=C1NC(=S)/C(=C\c2ccc(-c3ccc(Br)cc3)o2)S1	nt	nt	nt	nt	nt	93*
COc1c(Br)cc(/C=C2\SC(=S)NC2=O)cc1Br	nt	nt	nt	nt	nt	103*
CCOC(=O)c1ccccc1NC(=O)CN(c1ccc(OC)cc1)S(=O)(=O)c1ccc(C)cc1	nt	nt	nt	nt	nt	-12
CCN(CC)CCOCCOc1cc(C)ccc1C	nt	nt	nt	nt	nt	-3
COc1cccc(/C=C2\C(=O)N(c3cccc(C(=O)O)c3)N=C2C)c1	nt	nt	nt	nt	nt	66*
COC(=O)c1ccccc1NC(=O)CN(c1ccc(OC)cc1)S(=O)(=O)c1ccc(C)cc1	nt	nt	nt	nt	nt	50*
O=[N+]([O-])c1cncc([N+](=O)[O-])c1Nc1ccc(Cl)cn1	nt	nt	nt	nt	nt	87*
O=c1cc(-c2ccc([N+](=O)[O-])cc2)nc2cc(-c3cccc(Cl)c3)[nH]n12	nt	nt	nt	nt	nt	78*
COc1ccccc1/C=C1\SC(=S)N(C(Cc2ccccc2)C(=O)O)C1=O (stereo not drawn)	nt	nt	nt	nt	nt	-3
SMILES	BAP1 block	TNAP act DEA	Ec RNAP inh	Cdc25B inh	MKP-1 inh	HePTP inh
CC(C)CCSc1nc2sc3c(c2c(=O)n1Cc1ccccc1)CCC3	nt	nt	nt	nt	nt	7
O=C1NC(=O)N(c2ccc(Br)cc2)C(=O)/C1=C/c1ccc2c(c1)OCO2	nt	nt	nt	nt	nt	4
N#CCC(=O)N1CCN(C(c2ccccc2)c2ccccc2)CC1	nt	nt	nt	nt	nt	103*
CCOC(=O)c1c(C)[nH]c(N=Nc2cccc(OC)c2)c1C	nt	nt	nt	nt	nt	103*
CN(C)c1ccc(-c2ncnn2-c2sc3c(c2C#N)CCCC3)cc1	nt	nt	nt	nt	nt	4
CCc1cccc(C)c1NC(=O)COc1ccc(OC)cc1	nt	nt	nt	nt	nt	10
COc1ccc(/C=N/NC(=O)c2cc(-c3ccc4ccccc4c3)n[nH]2)cc1O	nt	nt	nt	nt	nt	68*
CCCCCCCCNc1nc(OC)nc(OC)n1	nt	nt	nt	nt	nt	68*
CCOc1ccc(NC(=O)c2cc(OCC)c(OCC)c(OCC)c2)c([N+](=O)[O-])c1	nt	nt	nt	nt	nt	54*
CC(C)CC(C(=O)O)n1c(O)c(C2=c3ccccc3=NC2=O)sc1=S (stereo not drawn)	nt	nt	nt	nt	nt	5
Cc1ccc(NC(=O)c2c(-c3ccccc3)noc2C)cc1C	nt	nt	nt	nt	nt	104*
CCOC(=O)c1ccc(N2NC(=O)/C(=C/c3ccc(OC)c(Br)c3)C2=O)cc1	nt	nt	nt	nt	nt	55*
Cc1nc2ccccc2n1S(=O)(=O)c1ccc2ccccc2c1	nt	nt	nt	nt	nt	5
CC(=O)c1sc(NC(=O)c2ccc3c(c2)OCO3)nc1C	nt	nt	nt	nt	nt	103*
CCOc1ccc(NC(=O)N(C2CCCCCC2)C2CCN(C(C)=O)CC2)cc1	i	0.9	5	-2	34	5
N#C/C(=C/c1ccc(I)o1)c1ccc(F)cc1	nt	nt	nt	nt	nt	-16
Cc1cccc(C(=O)NNC(=O)c2ccc(O)cc2O)c1	nt	nt	nt	nt	nt	-20
Nc1ncnc(Nc2ccc3ccccc3c2)c1[N+](=O)[O-]	nt	nt	nt	nt	nt	8
C=CCN1C(=O)/C(=C\c2ccc(-c3ccc([N+](=O)[O-])cc3Br)o2)C(=O)NC1=S	nt	nt	nt	nt	nt	98*
Clc1cccc(/C=N\N2CCN(c3ccccc3)CC2)c1Cl	nt	nt	nt	nt	nt	9
Cc1ccc(NC(=O)COC(=O)c2ccc3c(c2)NC(=O)C2CCCN32)cc1C (stereo not drawn)	nt	0.9	4	7	54*	1
O=C(O)COc1ccccc1/C=N/NC(=O)COc1c(Br)cc(Br)cc1Br	nt	nt	nt	nt	nt	66*
O=C(/C=C/c1ccco1)Nc1ccc(O)cc1C(=O)O	nt	nt	nt	nt	nt	98*
CCOc1ccc(N2C(=O)CC(NCc3ccc(Cl)cc3Cl)C2=O)cc1 (stereo not drawn)	nt	nt	nt	nt	nt	104*
N#Cc1c(-c2ccco2)cc(-c2ccc(F)cc2)nc1N	nt	0.9	-10	-9	9	2
SMILES	BAP1 block	TNAP act DEA	Ec RNAP inh	Cdc25B inh	MKP-1 inh	HePTP inh
O=C(CSc1nc2ccccc2s1)c1ccc2c(c1)Cc1ccccc1-2	nt	nt	nt	nt	nt	-19
O=C(Nc1ccc(I)cc1Cl)c1ccc([N+](=O)[O-])cc1	nt	nt	nt	nt	nt	88*
Cc1ccc(C)n1-c1cc(C(=O)O)ccc1O	nt	nt	nt	nt	nt	103*
Cc1cccc2cc(CN(Cc3ccc(F)cc3)Cc3nnnn3C3CCCC3)c(=O)[nH]c12	i	0.9	-4	-16	26	7
O=C(CCc1ccccc1)NNC(=O)c1ccc(Cl)cc1Cl	nt	nt	nt	nt	nt	11
O=C(Nc1nc2ccc3ccccc3c2s1)c1ccc(C(=O)c2ccccc2)cc1	nt	nt	nt	nt	nt	104*
COc1ccc(/C=C2/SC(=S)NC2=O)cc1OCc1ccc(Cl)cc1	nt	nt	nt	nt	nt	10
Cc1cc2nc3s/c(=C\c4ccc(N5CCOCC5)c([N+](=O)[O-])c4)c(=O)n3c2cc1C	nt	nt	nt	nt	nt	13
C=CCN1C(=O)/C(=C\c2ccc(-c3ccc([N+](=O)[O-])cc3C)o2)C(=O)NC1=S	nt	nt	nt	nt	nt	103*
Nc1c(C(O)(C(F)(F)F)C(F)(F)F)ccc2ccccc12	+	0.9	4	1	11	1
Cc1cccc(NC(=O)c2cnccn2)c1	nt	nt	nt	nt	nt	60*
COc1ccc(N(CC(=O)Nc2cccc(Cl)c2)S(C)(=O)=O)c(OC)c1	nt	nt	nt	nt	nt	-16
Cc1cc(C)cc(N2C(=O)NC(=O)/C(=C\c3ccc([N+](=O)[O-])o3)C2=O)c1	nt	nt	nt	nt	nt	84*
CC(=O)Nc1ccc(/C=C(/C#N)C(=O)NCc2ccco2)cc1	nt	nt	nt	nt	nt	0
O=C(CC1S/C(=N\N=C\c2ccco2)NC1=O)Nc1cccc(Cl)c1Cl (stereo not drawn)	nt	nt	nt	nt	nt	9
O=c1oc2cc(O)c([N+](=O)[O-])cc2cc1-c1csc(-c2ccc(Cl)cc2)n1	nt	nt	nt	nt	nt	9
CCCCCOC(=O)C1=C(C)NC(=S)NC1c1ccccc1 (stereo not drawn)	i	nt	nt	nt	nt	63*
Cc1occc1C(=O)Nc1nc(-c2ccccc2)c(C)s1	nt	nt	nt	nt	nt	-11
